About 1,900 (0.58%) of roughly 330,000 compounds were called active. Another 4% or so got no clear call; they are omitted. No stated cut-off is given here; in the data, inconclusive means inhibition above about 70% without an active follow-up result; inactive means below that. Only a sample is shown. Results with a measured potency or affinity are listed apart.
Experiment: M. tuberculosis growth inhibition, HTS (AID 449762);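 further: bacterial growth assessed after seven days of incubation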
Conditions: M. tuberculosis H37Rv growth inhibition, 7H9 media; at 25 µM; hits give high values
For `C/C(=N\OC(=O)c1c(-c2c(F)cccc2Cl)noc1C)c1nccs1`, the inhibition was 3.84% (inactive).
With `Cc1onc(-c2c(Cl)cccc2Cl)c1C(=O)O/N=C(\C#N)c1c(Cl)cccc1Cl` the inhibition was -0.37% (inactive).
For `CCOC(=O)[C@H]1[C@H]2COc3ccc(Br)cc3[C@@H]2N2C(=O)N(c3ccccc3)C(=O)[C@@]12C`, the inhibition was 6.24% (inactive).
In the case of `CCOc1ccc(CNC(=O)C2CCCN(S(=O)(=O)N3CC(C)CC(C)C3)C2)cc1OC` (centres undefined), the inhibition is reported as -1.45% (inactive).
For `COC(OC)c1ccnc(-c2ccc(OC(=O)c3ccccc3)cc2)n1`, the inhibition was 57% (inactive).
In the case of `COC(OC)c1ccnc(-c2ccc(OC(C)=O)cc2)n1`, the inhibition is reported as 0.19% (inactive).
For `CCC[N+](CC#Cc1ccccc1)(CCC)CC(=O)OC`, the inhibition was 0.57% (inactive).
With `Cc1occc1-c1nnc(SCC(=O)NC2CC2)n1C(C)C` the inhibition was 6.3% (inactive).
In the case of `CCOCCn1c(=O)c2c(nc3n2CCCN3Cc2ccccc2)n(C)c1=O`, the inhibition is reported as 4.47% (inactive).
With `CCCC(O)(c1ccc(CC)cc1)C(CN1CCOCC1)c1ccccc1` (centres undefined) the inhibition was 9.99% (inactive).
In the case of `CCOC(=O)CSc1nc2ccsc2c(=O)n1C1CCN(C(=O)OCC)CC1`, the inhibition is reported as 39.3% (inactive).
For `CCOC(=O)N1CCC(n2c(SCC(=O)c3ccccc3)nc3ccsc3c2=O)CC1`, the inhibition was -5.37% (inactive).
With `COc1ccc(/C=N/NC(=O)c2cccc(C(=O)N/N=C/c3ccc(OC)cc3)n2)cc1` the inhibition was -1.47% (inactive).
For `O=C(CN1C(=O)COc2ccccc2C1=O)c1ccc2c(c1)OCCO2`, the inhibition was 4.6% (inactive).
In the case of `O=C(OC(C(=O)c1c[nH]c2ccccc12)c1ccccc1)c1cnccn1` (centres undefined), the inhibition is reported as 1.97% (inactive).
With `Nc1nnnn1/N=C/c1ccccc1` the inhibition was -0.26% (inactive).
For `Nc1nnnn1/N=C/C=C/c1ccccc1`, the inhibition was -3.78% (inactive).
With `CCOC(=O)N1CCC(N2C(=O)c3ccc(C(=O)Nc4ccc(F)cc4F)cc3C2=O)CC1` the inhibition was -5.69% (inactive).
For `CCOC(=O)N1CCN(S(=O)(=O)c2ccc(C(=O)N(CCN(C)C)c3nc4c(C)cccc4s3)cc2)CC1`, the inhibition was -14.4% (inactive).
In the case of `CC1=C(c2ccc(F)cc2)[N+](=O)C(C)(C)N1[O-]`, the inhibition is reported as -6.06% (inactive).
In the case of `Cc1ccc(C(C(=O)NC(C)(C)C)N(Cc2ccccc2)C(=O)c2snc(C(N)=O)c2N)o1` (centres undefined), the inhibition is reported as -7.23% (inactive).
In the case of `COc1ccc(/C=C2/C(=O)N(c3ccccc3)N=C2C)cc1OC`, the inhibition is reported as 8.2% (inactive).
For `COc1cc(/C=C2/C(=O)N(c3ccccc3)N=C2C)ccc1OS(=O)(=O)c1ccccc1`, the inhibition was 11% (inactive).
For `CCOC(=O)N1CCN(Cc2ccc3ccccc3c2)CC1`, the inhibition was 9.89% (inactive).
With `CCCCC(=O)Nc1cccn2ncnc12` the inhibition was -5.05% (inactive).
In the case of `O=C(Nc1cccn2ncnc12)C(Cl)Cl`, the inhibition is reported as 8.05% (inactive).
In the case of `Cc1ccc(/C=C2/SC(=S)N(CCC(=O)N3CCOCC3)C2=O)cc1`, the inhibition is reported as -5.59% (inactive).
For `CCCn1c(=N)n(CC(=O)c2ccc(Cl)cc2)c2ccccc21`, the inhibition was 20.9% (inactive).
With `CCCCn1c(=N)n(CC(=O)c2ccc(OC)cc2)c2ccccc21` the inhibition was 2.91% (inactive).
With `Cc1ccc(S(=O)(=O)NCc2ccc(C(=O)NCc3cccnc3)cc2)cc1` the inhibition was -0.01% (inactive).
In the case of `Cc1cc(NC(=O)c2cc(-c3cccc(Cl)c3)on2)no1`, the inhibition is reported as 4.25% (inactive).
For `O=C(NNS(=O)(=O)c1ccccc1[N+](=O)[O-])c1ccccc1[N+](=O)[O-]`, the inhibition was -1.87% (inactive).
In the case of `C=CCSC1=N/C(=C\c2ccc3c(c2)OCO3)C(=O)S1`, the inhibition is reported as 2.93% (inactive).
With `CCc1nc(N=C(N)N)nc2ccccc12` the inhibition was -2.46% (inactive).
For `Cc1nc(N=C(N)N)nc2ccccc12`, the inhibition was 0.45% (inactive).
In the case of `Cc1cc(C2C(=O)c3ccccc3C2=O)c(C)c(C)c1C`, the inhibition is reported as 30.3% (inactive).
For `Cc1ccc(C2C(=O)c3ccccc3C2=O)cc1`, the inhibition was 7.43% (inactive).
For `CC(=O)NC12CC3CC(C1)CC(C(=O)N(C)CC(=O)Nc1cccc(F)c1)(C3)C2`, the inhibition was 6.36% (inactive).
For `CC(NC(=O)c1cc(COc2c(F)cccc2F)on1)c1cnn(-c2ccccc2)c1` (centres undefined), the inhibition was 1.01% (inactive).
For `CCCCn1c(N)c(N(CC(C)C)C(=O)C2CCN(c3ncnc4sc(C)c(C)c34)CC2)c(=O)[nH]c1=O`, the inhibition was 54.4% (inactive).
With `Cc1sc2ncnc(N3CCC(C(=O)N(C)CC(=O)Nc4ccccc4Cl)CC3)c2c1C` the inhibition was 67.4% (inactive).
For `CNC(=O)CSc1nnc(-c2ccco2)n1-c1cccc(C)c1C`, the inhibition was -8.51% (inactive).
In the case of `O=C(Cc1ccc(F)cc1)NCCS(=O)(=O)N1CCN(c2ccccc2)CC1`, the inhibition is reported as -9.43% (inactive).
For `COc1ccc(/C=C2\SC(=S)N(Cc3cccnc3)C2=O)cc1C`, the inhibition was 12.2% (inactive).
With `Cc1ccc(S(=O)(=O)N2CCC(C(=O)OCC(=O)NCCc3ccccc3)CC2)cc1C` the inhibition was 1.72% (inactive).
In the case of `CCOC(=O)C1CCN(S(=O)(=O)c2ccc(C)c(C)c2)CC1`, the inhibition is reported as -5.37% (inactive).
For `COc1cccc(NC(=O)[C@H](Cc2ccccc2)NC(=O)[C@@H]2Cc3ccccc3CN2)c1`, the inhibition was -7.04% (inactive).
For `O=C(Nc1ccc(C(F)(F)F)cc1-c1ccccc1)c1ccccc1`, the inhibition was -5.73% (inactive).
In the case of `O=C(Nc1cnccn1)C1c2ccccc2Oc2ccccc21`, the inhibition is reported as -4.63% (inactive).
In the case of `CCOC(=O)c1c(C)[nH]c(C)c1C(=O)CN1C(=O)NC2(CCC(C)CC2)C1=O` (centres undefined), the inhibition is reported as -4.05% (inactive).
In the case of `CCc1ccc2oc(-c3cc(N)cc(C)c3O)nc2c1`, the inhibition is reported as 42.6% (inactive).
In the case of `CCc1ccc2oc(-c3cc(N)ccc3O)nc2c1`, the inhibition is reported as -0.82% (inactive).
In the case of `O=C1c2cc(O)cc(O)c2C(=O)c2c1cc(O)c([C@@H](CO)CCO)c2O`, the inhibition is reported as -12.7% (inactive).
In the case of `O=C(O)c1cc(O)c2c(c1)C(=O)c1cc(O)cc(O)c1C2=O`, the inhibition is reported as -5.47% (inactive).
With `CCOc1ccccc1NC(=S)NC1CCCCC1` the inhibition was -19.5% (inactive).
For `CCc1nn(CC(=O)NCCN2CCN(C)CC2)c(=O)c2cc3c(OC)cccc3n12`, the inhibition was 7.05% (inactive).
For `CCc1ccc(N=CC2=C(O)CC(c3ccco3)CC2=O)cc1` (centres undefined), the inhibition was 0.59% (inactive).
In the case of `Cc1ccc(N=CC2=C(O)CC(c3ccco3)CC2=O)cc1` (centres undefined), the inhibition is reported as -6.24% (inactive).
In the case of `Cc1cccc(C)c1NC(=O)C1NC(=O)CC1c1ccccc1` (centres undefined), the inhibition is reported as 17.9% (inactive).
